{"source": "PubChem BioAssay (NCATS)", "note": "Inconclusive results are not listed. Activity calls are given as the source filed them. Calls come from the whole dose curve; as a rule, active = well fitted curve in the direction sought with a large enough effect; inconclusive = small, poorly fitted or top-dose-only effect, or another doubt; inactive = no such curve, though single readings can be large; an effect the other way counts as inactive or inconclusive."}
{"assay": "qHTS for Inhibitors of Plasmodium falciparum (7G8) proliferation (AID 504316);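 note: 0% = DMSO vehicle and -100% = 0.29 µM artemisinin full kill; nearly all actives have a fitted effect of over 65% in size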", "conditions": "P. falciparum 7G8 in erythrocytes, SYBR Green DNA, 72 h; series mostly up to 6.7 µM; activity change, negative = inhibition: at the top concentration", "method_in_brief": "(§1)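 Erythrocytes infected with P. falciparum line (0.3% parasitemia, 2.5% hematocrit final) incubated with compounds 72 h at 37 °C, 5% CO2; SYBR Green lysis buffer added, fluorescence read next day. Normalized to 0.29 uM artemisinin and DMSO.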"}
{"compound": "COC(=O)[C@H](Cc1ccccc1)NC(=O)O[C@H]1C(=O)c2ccc(OC)cc2O[C@@H]1c1ccc2c(c1)OCO2", "activity change, negative = inhibition": "1% (inactive)"}
{"compound": "COc1cc2c(c(OC)c1OC)C1(c3ccccc3)CCCCCC1[C@@H]2NC(=O)C(F)(F)F", "note": "(some centres not stated)", "activity change, negative = inhibition": "-19.1% (inactive)"}
{"compound": "C[C@@H]1CC[C@H]2C(=O)N(Cc3cccc([N+](=O)[O-])c3)C[C@@H](O)CN2[C@@H]1c1cccc(Br)c1", "activity change, negative = inhibition": "-7.76% (inactive)"}
{"compound": "CC[C@H]1OC(c2ccccc2)[C@H](C)[C@H]2O[C@@H]2[C@@H]1C(=O)OC", "note": "(some centres not stated)", "activity change, negative = inhibition": "5.18% (inactive)"}
{"compound": "C[C@H]1COC(=O)[C@H](Cc2ccccc2)NC(=O)[C@@H](C)COC(=O)[C@H](Cc2ccccc2)NC1=O", "activity change, negative = inhibition": "4.45% (inactive)"}
{"compound": "CCN1C(=NCc2cc(OC)c(OC)c(OC)c2)N[C@@H](c2ccccc2)[C@H](C(=O)OC)[C@H]1C", "Potency": "inactive"}
{"compound": "C[C@H]1Cc2c(-c3ccccc3)nc3c(c2CO1)CN(S(=O)(=O)c1ccc2c(c1)OCCN2C)CC3", "activity change, negative = inhibition": "-14.6% (inactive)"}
{"compound": "CC(=O)C1=C(C)N(Cc2ccccc2)C(=O)NC1c1cccs1", "note": "(configuration not stated)", "activity change, negative = inhibition": "-10.5% (inactive)"}
{"compound": "O=C1[C@H]2[C@@H]3[C@@H](O)[C@H](O)CC(=NOCc4ccccc4)[C@H]3CC[C@H]2C(=O)N1Cc1ccc2c(c1)OCO2", "activity change, negative = inhibition": "-19.1% (inactive)"}
{"compound": "COC(=O)N[C@@H](c1ccco1)[C@]1(C(C)=O)CCCC1=O", "activity change, negative = inhibition": "13.9% (inactive)"}
{"compound": "C=C(C)C(=O)C=Cc1ccc(Br)cc1", "activity change, negative = inhibition": "2.91% (inactive)"}
{"compound": "COC1=CC2C(=O)C(C1=O)[C@H](c1ccccc1)[C@H]2C", "note": "(some centres not stated)", "activity change, negative = inhibition": "-2.64% (inactive)"}
{"assay": "qHTS for Inhibitors of Plasmodium falciparum (HB3) proliferation (AID 504318); note: nearly all actives have a fitted effect of over 60% in size; note: potency is the fitted concentration of half-maximal effect;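 for activity change, negative = inhibition: 0% = DMSO vehicle and -100% = artemisinin control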", "conditions": "P. falciparum HB3 in erythrocytes, SYBR Green DNA, 72 h; series mostly up to 7.21 µM; activity change, negative = inhibition: at the top concentration", "method_in_brief": "as §1"}
{"compound": "COc1ccc(C=CNC(=O)Cc2ccc(OC)c(OC)c2)cc1", "activity change, negative = inhibition": "-4.07% (inactive)"}
{"compound": "C=CC1=C2C=C(C3CC3)N(CC(C)C)C=C2C(=O)C(C)(OC(=O)c2ccco2)C1=O", "note": "(configuration not stated)", "activity change, negative = inhibition": "-1.23% (inactive)"}
{"compound": "N#CCCCS(=O)(=O)c1nnnn1-c1ccccc1", "activity change, negative = inhibition": "6.44% (inactive)"}
{"compound": "CCO[C@@H]1C[C@@]1(C=C[C@@H](C)[C@H](OC)c1ccccc1Br)C(=O)OC", "activity change, negative = inhibition": "-4.41% (inactive)"}
{"compound": "COC(=O)CC=C[C@@H](C)[C@@H](COc1ccccc1Br)OC", "activity change, negative = inhibition": "-0.27% (inactive)"}
{"compound": "C=CC[C@@H]1C=CC(ON=CC[C@@H]2C=C[C@@H](OC(C)=O)[C@@H](COC(C)=O)O2)[C@H](CO)O1", "note": "(some centres not stated)", "activity change, negative = inhibition": "-6.29% (inactive)"}
{"compound": "CCN1C(=O)N[C@@H](c2ccccc2)[C@@H](C(=O)OC)[C@H]1C", "Potency": "inactive"}
{"compound": "COC(=O)C[C@H]1c2ccccc2[C@@H]2C(=C[C@@H](C)[C@H]3C(=O)N(c4ccccc4)C(=O)[C@H]32)N1C(=O)OC", "activity change, negative = inhibition": "0.498% (inactive)"}
{"compound": "COc1ccc([C@]23Cc4cc(C#N)ccc4[C@H](O2)C2=C(CC4(CCCCC4)OC2=O)O3)cc1", "activity change, negative = inhibition": "-13% (inactive)"}
{"compound": "COC(=O)C1=C(C)C(=O)[C@]2(O)c3ccccc3N(C)[C@]12C", "activity change, negative = inhibition": "-7.34% (inactive)"}
{"compound": "CC#CCN1C(=O)NC(c2ccccc2)C(C#N)=C1C", "note": "(configuration not stated)", "activity change, negative = inhibition": "-2.89% (inactive)"}
{"compound": "CCCCCCN1C(=O)CC[C@@]23C1=NC(C(=O)OC)=C(C(=O)OC)[C@@H]2N(Cc1ccccc1)c1ccccc13", "activity change, negative = inhibition": "-9.47% (inactive)"}
{"compound": "COC1=C[C@H](C(=O)NCc2ccc(Br)cc2)C(C)C(c2ccccc2)CC1=O", "note": "(some centres not stated)", "activity change, negative = inhibition": "2.77% (inactive)"}
{"compound": "CC(=O)OC[C@H]1O[C@H](C#Cc2ccccc2)C=C[C@@H]1OC(C)=O", "activity change, negative = inhibition": "-6.69% (inactive)"}
{"compound": "COC(=O)N1[C@H]2CC[C@@]3(C)C=C(C)O[C@]1(C)C3c1ccccc12", "activity change, negative = inhibition": "3.29% (inactive)"}
{"compound": "CCCC[C@@H]1CN2[C@@H](CC[C@H](C)[C@@H]2c2ccc(Br)cc2)C(=O)O1", "activity change, negative = inhibition": "-4.08% (inactive)"}
{"compound": "CCCCS(=O)(=O)N1C2=NC3=C(C(=O)N(CCOC)C3=O)C3N(C)c4ccccc4[C@]23C[C@H]1CO", "note": "(some centres not stated)", "activity change, negative = inhibition": "0.867% (inactive)"}
{"compound": "COc1cc2c(cc1OC)[C@@H]1O[C@](CCCCN3C(=O)c4ccccc4C3=O)(C2)Oc2c1c(=O)oc1ccccc21", "Potency": "2.39 µM (active)"}
{"compound": "O=C1C=C(c2ccccc2)CCC1", "activity change, negative = inhibition": "7.6% (inactive)"}
{"compound": "O=C(NN=C1C[C@@H](O)[C@H](O)[C@H]2[C@@H]3C(=O)N(Cc4ccc5c(c4)OCO5)C(=O)[C@@H]3CC[C@H]12)OCc1ccccc1", "activity change, negative = inhibition": "-9.73% (inactive)"}
{"compound": "O=C1[C@H]2[C@@H]3[C@@H](O)[C@H](O)CC(=NOCc4ccccc4)[C@H]3CC[C@H]2C(=O)N1C1CCCCC1", "activity change, negative = inhibition": "1.4% (inactive)"}
{"compound": "COc1cc2c(cc1OC)CSC1C(=O)N(C)C(SC2)C(=O)N1C", "activity change, negative = inhibition": "-4.41% (inactive)"}
{"compound": "COC(=O)CCC(=O)OC1(C)C(=O)C=C2C=C(C3CC3)N(Cc3ccc(OC)cc3)C=C2C1=O", "note": "(configuration not stated)", "Potency": "inactive"}
{"compound": "CCN1C(=NCCc2ccccn2)NC(c2cccc(C(F)(F)F)c2)C(C(=O)OC)=C1C", "note": "(configuration not stated)", "activity change, negative = inhibition": "-8.15% (inactive)"}
{"compound": "COC(=O)[C@H](COC(C)(C)C)NC(=O)O[C@@H]1C(=O)c2cc(OC)ccc2O[C@H]1c1cccc(OC)c1", "activity change, negative = inhibition": "1.89% (inactive)"}
{"compound": "CCCCn1c(C)cc2c(c1=O)[C@H]1O[C@](c3ccsc3)(Cc3cc(OC)c(OC)cc31)O2", "activity change, negative = inhibition": "5.38% (inactive)"}
{"compound": "CCCCc1nc2c(c3c1C[C@H](C)OC3)CN(C(=O)c1cccnc1)CC2", "Potency": "inactive"}
{"compound": "O=C1OCCC=C1C(O)CCc1ccccc1", "note": "(configuration not stated)", "activity change, negative = inhibition": "2.7% (inactive)"}
{"assay": "qHTS for Inhibitors of Plasmodium falciparum (CP250) proliferation (AID 504320);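 note: plate controls were DMSO vehicle for no effect and 0.29 µM artemisinin control for full effect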", "conditions": "P. falciparum CP250 in erythrocytes, SYBR Green DNA, 72 h; series mostly up to 6.7 µM; activity change, negative = inhibition: at the top concentration", "method_in_brief": "as §1"}
{"compound": "COc1ccc(C=CNC(=O)Cc2ccc(OC)c(OC)c2)cc1", "activity change, negative = inhibition": "-0.911% (inactive)"}
{"compound": "C=CC1=C2C=C(C3CC3)N(CC(C)C)C=C2C(=O)C(C)(OC(=O)c2ccco2)C1=O", "note": "(configuration not stated)", "Potency": "inactive"}
{"compound": "COC(=O)[C@H](Cc1ccccc1)NC(=O)O[C@H]1C(=O)c2ccc(OC)cc2O[C@@H]1c1ccc2c(c1)OCO2", "activity change, negative = inhibition": "5.67% (inactive)"}
{"compound": "N#CCCCS(=O)(=O)c1nnnn1-c1ccccc1", "activity change, negative = inhibition": "-0.516% (inactive)"}
{"compound": "COc1cc2c(c(OC)c1OC)C1(c3ccccc3)CCCCCC1[C@@H]2NC(=O)C(F)(F)F", "note": "(some centres not stated)", "activity change, negative = inhibition": "-2.95% (inactive)"}
{"compound": "COC(=O)CC=C[C@@H](C)[C@@H](COc1ccccc1Br)OC", "activity change, negative = inhibition": "2.79% (inactive)"}
{"compound": "C=CC[C@@H]1C=CC(ON=CC[C@@H]2C=C[C@@H](OC(C)=O)[C@@H](COC(C)=O)O2)[C@H](CO)O1", "note": "(some centres not stated)", "activity change, negative = inhibition": "1.29% (inactive)"}
{"compound": "C[C@@H]1CC[C@H]2C(=O)N(Cc3cccc([N+](=O)[O-])c3)C[C@@H](O)CN2[C@@H]1c1cccc(Br)c1", "activity change, negative = inhibition": "-0.737% (inactive)"}
{"compound": "CC[C@H]1OC(c2ccccc2)[C@H](C)[C@H]2O[C@@H]2[C@@H]1C(=O)OC", "note": "(some centres not stated)", "activity change, negative = inhibition": "11% (inactive)"}
{"compound": "CCN1C(=O)N[C@@H](c2ccccc2)[C@@H](C(=O)OC)[C@H]1C", "Potency": "inactive"}
{"compound": "C[C@H]1COC(=O)[C@H](Cc2ccccc2)NC(=O)[C@@H](C)COC(=O)[C@H](Cc2ccccc2)NC1=O", "activity change, negative = inhibition": "0.591% (inactive)"}
{"compound": "CCN1C(=NCc2cc(OC)c(OC)c(OC)c2)N[C@@H](c2ccccc2)[C@H](C(=O)OC)[C@H]1C", "Potency": "inactive"}
{"compound": "COc1ccc([C@]23Cc4cc(C#N)ccc4[C@H](O2)C2=C(CC4(CCCCC4)OC2=O)O3)cc1", "activity change, negative = inhibition": "-0.993% (inactive)"}
{"compound": "COC(=O)C1=C(C)C(=O)[C@]2(O)c3ccccc3N(C)[C@]12C", "activity change, negative = inhibition": "-2.41% (inactive)"}
{"compound": "C[C@H]1Cc2c(-c3ccccc3)nc3c(c2CO1)CN(S(=O)(=O)c1ccc2c(c1)OCCN2C)CC3", "Potency": "inactive"}
{"compound": "CC#CCN1C(=O)NC(c2ccccc2)C(C#N)=C1C", "note": "(configuration not stated)", "activity change, negative = inhibition": "-3.84% (inactive)"}
{"compound": "COC(=O)N1[C@H]2CC[C@@]3(C)C=C(C)O[C@]1(C)C3c1ccccc12", "activity change, negative = inhibition": "-1.31% (inactive)"}
{"compound": "CC(=O)C1=C(C)N(Cc2ccccc2)C(=O)NC1c1cccs1", "note": "(configuration not stated)", "activity change, negative = inhibition": "1.98% (inactive)"}
{"compound": "O=C1C=C(c2ccccc2)CCC1", "activity change, negative = inhibition": "5.17% (inactive)"}
{"compound": "O=C1[C@H]2[C@@H]3[C@@H](O)[C@H](O)CC(=NOCc4ccccc4)[C@H]3CC[C@H]2C(=O)N1C1CCCCC1", "activity change, negative = inhibition": "3.8% (inactive)"}
{"compound": "O=C1[C@H]2[C@@H]3[C@@H](O)[C@H](O)CC(=NOCc4ccccc4)[C@H]3CC[C@H]2C(=O)N1Cc1ccc2c(c1)OCO2", "activity change, negative = inhibition": "-1.08% (inactive)"}
{"compound": "COC(=O)N[C@@H](c1ccco1)[C@]1(C(C)=O)CCCC1=O", "activity change, negative = inhibition": "0.59% (inactive)"}
{"compound": "COC(=O)CCC(=O)OC1(C)C(=O)C=C2C=C(C3CC3)N(Cc3ccc(OC)cc3)C=C2C1=O", "note": "(configuration not stated)", "Potency": "inactive"}
{"compound": "COC(=O)[C@H](COC(C)(C)C)NC(=O)O[C@@H]1C(=O)c2cc(OC)ccc2O[C@H]1c1cccc(OC)c1", "activity change, negative = inhibition": "0.424% (inactive)"}
{"compound": "C=C(C)C(=O)C=Cc1ccc(Br)cc1", "activity change, negative = inhibition": "8.16% (inactive)"}
{"compound": "CCCCn1c(C)cc2c(c1=O)[C@H]1O[C@](c3ccsc3)(Cc3cc(OC)c(OC)cc31)O2", "Potency": "inactive"}
{"compound": "COC1=CC2C(=O)C(C1=O)[C@H](c1ccccc1)[C@H]2C", "note": "(some centres not stated)", "activity change, negative = inhibition": "6.94% (inactive)"}
